In PubChem BioAssay:
Calls of active or inactive are those of the source.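 How the source made its calls: active means inhibition at or above 50% relative to wild type and mutant plate controls; inactive means inhibition below 50%.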

Experiment: loss of swimming-algae plug formation – whole organism, Chlamydomonas reinhardtii, WT vs cilia-less mutant, absorbance, 96-well, primary screen (AID 463189);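 further: 0% = wild type cc124 cells in DMSO and 100% = ciliumless bld1 mutant cells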
Conditions: Chlamydomonas reinhardtii gravitaxis, OD600 absorbance, 2 days; at 10 µM; hits give high values

| SMILES | inhibition |
| --- | --- |
| COc1ccc(/C(O)=C2/C(=O)C(=O)N(c3ncccn3)C2c2ccc(OC)c(OC)c2)cc1 (stereo unspecified) | 3.9% (inactive) |
| COc1cccc2c(=O)c(SC(F)(F)C(F)C(F)(F)F)c(C)[nH]c12 (stereo unspecified) | -12.2% (inactive) |
| COc1ccccc1N(O)C1CC(=O)N(c2ccc(F)cc2)C1=O (stereo unspecified) | -1.02% (inactive) |
| CC1CN(C2CCN(S(=O)(=O)c3ccccc3)CC2)CC(C)O1 (stereo unspecified) | 6.96% (inactive) |
| CC(C)OC(=O)c1nn2c(C(F)(F)F)cc(-c3ccc(Br)o3)nc2c1Br | 18.5% (inactive) |
| O=S(=O)(c1ccc(Cl)cc1)N1CCC(N2CCCCCC2)CC1 | 121% (active) |
| CCCCNC(=O)N1CCOCCOCCN(C(=O)NCCCC)CCOCCOCC1 | 17.8% (inactive) |
| C=CCc1c(C)c(C#N)c2nc3ccccc3n2c1N1CCN(C)CC1 | 7.97% (inactive) |
| COc1ccc(C2=Nn3c(nnc3-c3ccccn3)SC2)cc1 | 2.53% (inactive) |
| COC(=O)c1nn2c(C(F)(F)F)cc(-c3ccc(Br)o3)nc2c1Br | 8.6% (inactive) |
| Cc1cc(C)nc(N(C#N)CC(=O)N(c2ccccc2)C(C)C)n1 | 5.11% (inactive) |
| CC1(C)CC(N(Cc2ccco2)C(=O)Cc2ccccc2)CCO1 (stereo unspecified) | 6.62% (inactive) |
| O=C(c1ccc(=O)oc1)N1CCOCC1 | 25% (inactive) |
| CCOC(=O)C1CCCN(c2nc3ccccc3nc2C(C#N)C(=O)OCCOC)C1 (stereo unspecified) | 6.3% (inactive) |
| COC(=O)CSc1nc(N)c2c3c(sc2n1)CCCC3 | -6.63% (inactive) |
| Cc1c(C(Nc2ccccn2)c2ccccc2)c(=O)n(-c2ccccc2)n1C (stereo unspecified) | 23.1% (inactive) |
